PubChem BioAssay
Calls of active or inactive are those of the source.

Tests used:
[1] = small molecules captured by biotinylated probe aFSTL3 – biochemical, small-molecule microarray, fluorescence 635/667, stem cell growth factor project, primary screen (AID 1064); conditions: higher = more signal;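 note: measures binding of the biotinylated anti-FSTL3 antibody to printed compounds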
[2] = binders from COS7 lysate, DM2A8 probe, primary screen, torsin A project, cell lysate, small-molecule microarray, fluorescence 635/667 (AID 1065); conditions: higher = more signal, COS7 lysate expressing mutant human TOR1A
[3] = small molecules captured by biotinylated probe aFGF2 – biochemical, small-molecule microarray, fluorescence 635/667, stem cell growth factor project, primary screen (AID 1067); conditions: higher = more signal;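 note: measures binding of biotinylated aFGF2 protein to printed compounds on slides; z-score merges feature fluorescence and signal-to-noise across triplicate slides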
[4] = small molecules captured by biotinylated probe aFGF10 – biochemical, small-molecule microarray, fluorescence 635/667, stem cell growth factor project, primary screen (AID 1071); conditions: higher = more signal;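 note: score merges 667 nm spot intensity and signal to noise from triplicate slides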
[5] = target: Neurogenic locus notch homolog protein 2 (Homo sapiens) (UniProt Q04721); experiment: small molecules binding Notch2 protein – biochemical, small-molecule microarray, 635 nm fluorescence, stem cell growth factors, primary screen (AID 1073); conditions: higher = more signal
Neurogenic locus notch homolog protein 2 (Homo sapiens), sequence (Q04721 whole entry, looked up, canonical isoform): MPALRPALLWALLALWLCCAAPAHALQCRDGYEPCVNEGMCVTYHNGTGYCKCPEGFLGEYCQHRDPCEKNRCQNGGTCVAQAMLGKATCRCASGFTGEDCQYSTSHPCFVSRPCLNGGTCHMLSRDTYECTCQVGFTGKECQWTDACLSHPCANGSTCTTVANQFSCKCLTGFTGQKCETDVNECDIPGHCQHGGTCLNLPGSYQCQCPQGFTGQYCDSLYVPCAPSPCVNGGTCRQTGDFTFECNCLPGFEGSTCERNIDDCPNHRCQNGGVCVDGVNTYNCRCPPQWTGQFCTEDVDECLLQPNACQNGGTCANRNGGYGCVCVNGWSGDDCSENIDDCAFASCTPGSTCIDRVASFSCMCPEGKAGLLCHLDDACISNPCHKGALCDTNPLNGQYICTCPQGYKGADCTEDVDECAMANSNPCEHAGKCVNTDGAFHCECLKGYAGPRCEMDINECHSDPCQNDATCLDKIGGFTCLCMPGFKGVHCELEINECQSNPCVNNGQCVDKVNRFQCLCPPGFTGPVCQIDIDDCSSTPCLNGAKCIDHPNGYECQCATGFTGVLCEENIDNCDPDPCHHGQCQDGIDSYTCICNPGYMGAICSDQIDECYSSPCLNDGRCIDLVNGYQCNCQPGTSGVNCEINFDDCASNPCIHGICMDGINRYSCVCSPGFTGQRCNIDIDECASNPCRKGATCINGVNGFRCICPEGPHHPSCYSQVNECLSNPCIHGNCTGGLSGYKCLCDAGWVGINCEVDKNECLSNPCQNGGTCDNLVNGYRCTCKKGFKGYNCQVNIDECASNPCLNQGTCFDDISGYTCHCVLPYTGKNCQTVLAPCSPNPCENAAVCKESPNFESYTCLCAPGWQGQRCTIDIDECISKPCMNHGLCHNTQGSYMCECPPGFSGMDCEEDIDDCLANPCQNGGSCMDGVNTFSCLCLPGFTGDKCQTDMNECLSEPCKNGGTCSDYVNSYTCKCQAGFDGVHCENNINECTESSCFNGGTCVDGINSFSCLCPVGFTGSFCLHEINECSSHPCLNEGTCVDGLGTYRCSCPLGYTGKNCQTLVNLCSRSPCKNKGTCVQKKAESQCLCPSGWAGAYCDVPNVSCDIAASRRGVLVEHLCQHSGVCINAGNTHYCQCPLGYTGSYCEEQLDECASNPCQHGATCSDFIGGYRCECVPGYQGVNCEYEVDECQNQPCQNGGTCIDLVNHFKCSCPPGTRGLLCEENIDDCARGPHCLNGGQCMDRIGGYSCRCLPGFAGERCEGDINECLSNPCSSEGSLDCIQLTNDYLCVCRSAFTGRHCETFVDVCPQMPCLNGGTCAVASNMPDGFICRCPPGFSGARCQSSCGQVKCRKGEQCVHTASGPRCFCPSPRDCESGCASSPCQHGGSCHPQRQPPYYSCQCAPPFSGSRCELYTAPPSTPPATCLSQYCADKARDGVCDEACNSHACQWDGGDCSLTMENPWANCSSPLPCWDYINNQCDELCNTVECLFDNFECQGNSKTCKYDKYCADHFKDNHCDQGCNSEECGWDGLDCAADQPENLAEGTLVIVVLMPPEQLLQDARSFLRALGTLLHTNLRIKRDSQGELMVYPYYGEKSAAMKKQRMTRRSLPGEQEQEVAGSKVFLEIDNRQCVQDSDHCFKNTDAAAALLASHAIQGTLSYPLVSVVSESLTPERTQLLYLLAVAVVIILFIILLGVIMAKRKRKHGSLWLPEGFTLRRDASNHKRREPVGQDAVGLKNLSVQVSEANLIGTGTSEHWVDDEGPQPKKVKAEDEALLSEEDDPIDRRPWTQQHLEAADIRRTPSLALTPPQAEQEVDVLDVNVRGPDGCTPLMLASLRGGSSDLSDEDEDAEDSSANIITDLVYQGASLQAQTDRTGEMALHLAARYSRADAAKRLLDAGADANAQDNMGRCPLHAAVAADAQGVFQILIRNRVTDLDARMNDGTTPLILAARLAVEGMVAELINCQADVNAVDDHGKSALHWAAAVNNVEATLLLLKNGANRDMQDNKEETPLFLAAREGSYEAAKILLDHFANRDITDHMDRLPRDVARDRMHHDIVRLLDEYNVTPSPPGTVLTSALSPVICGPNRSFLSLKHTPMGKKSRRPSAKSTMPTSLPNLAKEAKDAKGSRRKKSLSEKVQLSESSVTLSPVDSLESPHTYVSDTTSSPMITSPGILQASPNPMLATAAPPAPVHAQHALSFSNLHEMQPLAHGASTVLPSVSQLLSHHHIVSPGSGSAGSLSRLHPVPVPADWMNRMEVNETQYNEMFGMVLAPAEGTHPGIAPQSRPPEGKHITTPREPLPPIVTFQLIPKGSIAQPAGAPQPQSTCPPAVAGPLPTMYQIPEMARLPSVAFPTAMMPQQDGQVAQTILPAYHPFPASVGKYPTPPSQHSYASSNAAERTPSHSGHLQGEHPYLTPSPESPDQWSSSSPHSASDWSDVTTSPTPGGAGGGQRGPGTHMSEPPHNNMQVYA

[6] = target: Pro-neuregulin-1, membrane-bound isoform (Homo sapiens) (UniProt Q02297); experiment: small molecules binding neuregulin-1 protein – biochemical, small-molecule microarray, fluorescence 635/667, psychiatric disease protein project, primary screen (AID 1075); conditions: NRG1 binding, 635 nm fluorescence, higher = more signal;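 note: score combines 667 nm spot fluorescence with signal to noise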
Pro-neuregulin-1, membrane-bound isoform (Homo sapiens), sequence (Q02297 whole entry, looked up, the tested form may be a part, canonical isoform): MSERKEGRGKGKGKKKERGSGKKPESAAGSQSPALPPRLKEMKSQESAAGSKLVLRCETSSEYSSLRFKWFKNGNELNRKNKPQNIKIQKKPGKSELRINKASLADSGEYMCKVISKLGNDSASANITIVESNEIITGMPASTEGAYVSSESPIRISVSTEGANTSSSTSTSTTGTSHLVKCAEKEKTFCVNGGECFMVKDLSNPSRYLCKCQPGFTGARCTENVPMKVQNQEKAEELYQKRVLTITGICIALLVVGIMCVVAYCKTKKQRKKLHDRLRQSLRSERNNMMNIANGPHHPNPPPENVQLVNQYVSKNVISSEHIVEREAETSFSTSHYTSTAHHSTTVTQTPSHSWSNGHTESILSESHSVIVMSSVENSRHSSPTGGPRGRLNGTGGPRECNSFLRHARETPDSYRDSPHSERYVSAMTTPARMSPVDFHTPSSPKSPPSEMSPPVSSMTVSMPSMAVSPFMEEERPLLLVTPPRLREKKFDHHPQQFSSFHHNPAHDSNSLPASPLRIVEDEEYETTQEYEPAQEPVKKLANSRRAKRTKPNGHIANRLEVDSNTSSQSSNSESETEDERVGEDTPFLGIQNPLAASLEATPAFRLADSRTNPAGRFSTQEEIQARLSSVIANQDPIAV

[7] = tested on: Neuregulin-1 EGF-like domain; experiment: small molecules binding NRG1 EGF domain – biochemical, small-molecule microarray, 635 nm fluorescence, primary screen (AID 1081); conditions: higher = more signal;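 note: binding of the protein to compounds printed on small-molecule microarray slides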
[8] = FRG1 expression reporter modulators in myotubes – cell-based, C2C12 myotubes, firefly/Renilla luciferase, luminescence, FRG1 inhibition for FSHD, primary screen (AID 1084); conditions: FRG1 promoter luciferase, higher = more signal, called active from +8 up or from −8 down
[9] = small molecules captured by biotinylated probe aFST – biochemical, small-molecule microarray, fluorescence 635/667, stem cell growth factor project, primary screen (AID 1086); conditions: higher = more signal;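 note: score merges 667 nm fluorescence with signal-to-noise of each printed compound spot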
[10] = binders of probe aHhip on microarray, primary screen, stem cell growth factor project, biochemical, small-molecule microarray, fluorescence 635/667 (AID 1087); conditions: higher = more signal;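 note: score merges spot fluorescence at 667nm with spot signal to noise ratio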
[11] = tested on: PRMT1 (protein arginine N-methyltransferase 1); experiment: small molecules binding arginine methyltransferase PRMT1 – biochemical, small-molecule microarray, 635 nm fluorescence, primary screen (AID 1088); conditions: higher = more signal;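 note: binding of Prmt1 protein to compounds spotted on small-molecule microarray slides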
[12] = growth effects on S. cerevisiae YJM789 – YJM789 clinical isolate, OD600, 24 h, basal, primary screen (AID 1089); conditions: higher = more signal, called active from +8 up or from −8 down;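 note: growth of clinical yeast isolate S. cerevisiae YJM 789 seeded 1000 cells per well; test concentration not given here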
[13] = S. pombe growth modifiers, basal conditions – strain 972, OD600, 24 h, no modulator, primary screen (AID 1090);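 note: basal condition with compound alone and no growth modifier present; test concentration not given here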; conditions: S. pombe 972 growth, higher = more signal, called active from +8 up or from −8 down
[14] = budding yeast growth modifiers under rapamycin – strain BY4716, OD600, 96 h, primary screen (AID 1091); note: test concentration not given here; conditions: S. cerevisiae BY4716 + rapamycin, higher = more signal, called active from +8 up or from −8 down
[15] = target: Torsin-1A-interacting protein 2 (Homo sapiens) (UniProt Q8NFQ8); experiment: small molecules binding lysate-expressed LULL1 – cell lysate, human LULL1 lysate, 635/667 nm fluorescence, primary screen (AID 1092); conditions: small-molecule microarray, hLULL1 lysate binding, 635 nm fluorescence; higher = more signal;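 note: probe is lysate of COS7 cells overexpressing human LULL1; score merges per-feature 667 nm fluorescence with signal-to-noise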
Torsin-1A-interacting protein 2 (Homo sapiens), sequence (Q8NFQ8 whole entry, looked up): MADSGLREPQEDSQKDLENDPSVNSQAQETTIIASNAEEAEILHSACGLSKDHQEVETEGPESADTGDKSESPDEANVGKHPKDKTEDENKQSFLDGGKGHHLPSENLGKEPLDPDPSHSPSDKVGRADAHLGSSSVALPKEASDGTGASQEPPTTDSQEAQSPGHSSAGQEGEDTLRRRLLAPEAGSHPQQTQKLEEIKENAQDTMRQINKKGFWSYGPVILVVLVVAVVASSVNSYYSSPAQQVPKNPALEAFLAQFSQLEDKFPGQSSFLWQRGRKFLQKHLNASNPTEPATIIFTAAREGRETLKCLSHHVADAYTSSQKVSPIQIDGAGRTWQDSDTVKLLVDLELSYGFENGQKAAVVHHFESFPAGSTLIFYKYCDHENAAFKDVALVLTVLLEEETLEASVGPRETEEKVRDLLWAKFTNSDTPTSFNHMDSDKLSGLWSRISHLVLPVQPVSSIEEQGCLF

[16] = optical density change of DRC41 E. coli – strain DRC41, OD650, 24 h, E. coli filamentation project, primary screen (AID 1093);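 note: MC1000 strain lacking acrAB efflux and sulA so SOS filamentation is blocked; test concentration not given here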; conditions: E. coli DRC41 growth, higher = more signal, called active from +8 up or from −8 down
[17] = probe aLefty2 binding to arrayed compounds – biochemical, biotinylated probe, 635/667 nm fluorescence, primary screen (AID 1094); conditions: small-molecule microarray, higher = more signal;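 note: score merges spot fluorescence near 667 nm with spot signal-to-noise ratio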
[18] = tested on: Noggin (protein binding on small-molecule microarray); experiment: small molecules binding Noggin protein – biochemical, 635/667 nm fluorescence, primary screen (AID 1095); conditions: 635 nm fluorescence, higher = more signal;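 note: score merges 667 nm feature fluorescence with signal to noise over triplicate slides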
[19] = target: Neurogenic locus notch homolog protein 3 (Homo sapiens) (UniProt Q9UM47); experiment: small molecules binding NOTCH3 protein – biochemical, 635/667 nm fluorescence, primary screen (AID 1096); conditions: small-molecule microarray, 635 nm fluorescence, higher = more signal
[20] = probe aEGFR binding to arrayed compounds – biochemical, biotinylated probe, 635/667 nm fluorescence, primary screen (AID 1097); conditions: small-molecule microarray, higher = more signal;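 note: probe is a biotinylated anti-EGFR antibody binding compounds printed on slides; score combines fluorescence near 667 nm and signal to noise of each spot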

Structure (SMILES)	composite z-score [1]	composite z-score [2]	composite z-score [3]	composite z-score [4]	composite z-score [5]	composite z-score [6]	composite z-score [7]	z-score [8]	composite z-score [9]	composite z-score [10]	composite z-score [11]	z-score [12]	z-score [13]	z-score [14]	composite z-score [15]	z-score [16]	composite z-score [17]	composite z-score [18]	composite z-score [19]	composite z-score [20]
COc1ccc(C(=O)Nc2ccc(CN3C(=O)[C@@]4(O[C@@H](CCO)[C@H]([Si](C)(C)c5ccc(OC)cc5)[C@H]4C)c4ccccc43)cc2)cc1	-0.0338	0.623	-0.113	0.187	0.912	1.22	1.1	-3.12 (inactive)	0.25	-0.0645	1.54	-0.81 (inactive)	-7.92 (inactive)	0.495 (inactive)	1.4	0.0243 (inactive)	0.0217	1.49	1.08	-0.0774
C=C[C@H](COC(C)=O)N(C(=O)OC(C)(C)C)S(=O)(=O)c1ccc(Br)cc1	0.726	0.303	0.278	0.348	1.33	-0.243	0.652	-1.89 (inactive)	1.23	0.32	0.616	0.0834 (inactive)	-1.25 (inactive)	0.239 (inactive)	0.597	1.47 (inactive)	0.518	1.09	0.0585	0.545
C=CC[C@@]1(C(=O)NCc2ccccc2)N=C(c2ccc(OCCCO)cc2)O[C@@H]1c1ccccc1N=[N+]=[N-]	0.127	0.852	0.071	0.942	1.44	1.74	1.27	0.206 (inactive)	1.31	0.111	1.54	0.158 (inactive)	0.178 (inactive)	2.21 (inactive)	3.55	0.266 (inactive)	0.252	0.8	1.09	0.006
CC1CC/C=C\[C@H]2OC34C=CCN(c5ccc(Cl)cc5)C(=O)[C@H]3N(CCO)C(=O)[C@]4(C)C2C(=O)O1 (stereo not given in full)	0.359	0.0741	-0.12	-0.472	-0.749	0.93	0.842	-0.39 (inactive)	-0.448	-0.106	0.517	-1.51 (inactive)	-1.4 (inactive)	-0.528 (inactive)	0.139	0.613 (inactive)	-0.0619	-0.504	0.105	-0.166
CN1C(=O)[C@]2(Cc3ccccc3)N=C(c3ccc(OCCCO)cc3)O[C@@H]2c2ccccc21	0.547	0.758	-0.0333	0.802	0.826	1.36	1.35	-0.113 (inactive)	0.265	0.12	1.55	-0.112 (inactive)	-3.36 (inactive)	2.26 (inactive)	3.14	-0.538 (inactive)	-0.0354	1.34	0.845	0.0492
CC(=O)n1cc(C(O)C2C=CC3C(=O)N(C)C(=O)C3N2Nc2ccccc2)c2ccccc21 (stereo not given)	0.508	0.287	0.0672	0.974	1.58	1.78	1.27	0.376 (inactive)	0.951	-0.0196	1.05	-0.0186 (inactive)	1.4 (inactive)	1.05 (inactive)	3.18	-0.77 (inactive)	0.347	0.606	1.12	-0.0644
C=C(C)C1C(=C)CN([C@H](CO)c2ccccc2)C1=O (stereo not given in full)	0.172	-0.605	-0.132	-0.205	-0.725	-0.461	-0.708	0.0392 (inactive)	-0.0839	-0.0296	0.0584	-0.329 (inactive)	-0.635 (inactive)	-1.97 (inactive)	1.62	-0.233 (inactive)	-0.0757	0.245	0.0316	-0.18
COc1ccc(COC2OC[C@]3(C)[C@H]4C5=C(CN3C(=O)OC(C)(C)C)[C@H](C)C(CO)C(CO)C5CC[C@@H]24)cc1 (stereo not given in full)	0.262	1.27	-0.0832	0.424	1.65	1.02	0.982	2.67 (inactive)	1.98	-0.069	0.482	0.677 (inactive)	0.805 (inactive)	0.502 (inactive)	3.27	-1.76 (inactive)	0.341	0.277	1.06	0.0699
C=CCN1C(=O)[C@@]2(O[C@@H](CCO)[C@H]([Si](C)(C)c3ccc(OC)cc3)[C@H]2C)c2cc(NC(=O)c3ccc(OC)cc3)ccc21	-0.114	0.612	-0.0739	-0.0379	0.454	0.213	0.949	-0.797 (inactive)	0.171	-0.0003	1.54	0.411 (inactive)	-2.29 (inactive)	1.02 (inactive)	0.821	0.702 (inactive)	-0.0977	1.37	0.861	-0.159
CC(C)(C)OC(=O)CC[C@@]1(C(=O)NCC(O)CO)N=C(c2ccc(OCCCO)cc2)O[C@@H]1c1ccccc1N=[N+]=[N-] (stereo not given in full)	0.119	1.11	0.0599	0.559	1.2	1.97	1.17	2.43 (inactive)	0.552	-0.0618	1.54	1.17 (inactive)	-1.74 (inactive)	4.99 (inactive)	3.76	1.26 (inactive)	0.247	1.04	0.626	0.0773
C[C@@]1([C@@H](NC(=O)c2ccccc2)c2ccc(-c3ccccc3)cc2)C[C@H]1C1CCCCC1	0.742	-0.671	0.0891	-0.227	1.16	-0.0156	-0.382	2.09 (inactive)	0.57	0.122	-1.93	-0.0151 (inactive)	0.443 (inactive)	0.32 (inactive)	0.429	-1.48 (inactive)	0.527	-0.992	-1.42	0.247
COCCOC(=O)N1C(=O)[C@@]2(c3ccccc31)[C@H](c1ccccc1OCCO)N1[C@H](c3ccccc3)[C@H](c3ccccc3)OC(=O)[C@H]1[C@@H]2C(=O)Nc1nc2ccccc2s1	-0.223	1.03	0.0186	1.11	1.02	0.961	1.21	-1.02 (inactive)	0.215	0.0274	1.56	1.68 (inactive)	0.981 (inactive)	4.61 (inactive)	2.25	2.25 (inactive)	-0.0285	1.47	1.09	-0.0244
COCCCN1C(=O)[C@@]2(Cc3ccccc31)c1ccccc1C(=O)N(Cc1ccccc1C(F)(F)F)[C@H]2c1ccc(CO)cc1	-0.774	0.356	-0.123	-0.179	-0.16	-0.0485	0.848	-0.0864 (inactive)	0.222	-0.526	0.979	1.19 (inactive)	0.339 (inactive)	-1.41 (inactive)	2.51	-0.253 (inactive)	-0.143	0.992	0.627	-0.121
O=C1OCCC/C=C\[C@H]2OC34C=CCN(c5ccc6ccccc6c5)C(=O)[C@H]3N(CCCCCCO)C(=O)[C@@H]4C12 (stereo not given in full)	0.221	-0.295	-0.0824	-0.648	-1.15	-0.177	1.25	-0.824 (inactive)	-0.307	-0.0239	0.0502	-1.96 (inactive)	-1.15 (inactive)	-0.533 (inactive)	0.132	1.1 (inactive)	-0.25	-0.695	0.086	-0.0597
COCCOC(=O)N1C(=O)[C@@]2(c3cc(C#CC4=CCCCC4)ccc31)[C@H](c1ccc(O)cc1)N1[C@H](c3ccccc3)[C@H](c3ccccc3)OC(=O)[C@H]1[C@@H]2C(N)=O	-0.456	0.185	-0.0899	0.54	0.592	0.324	0.978	0.189 (inactive)	0.327	0.154	1.56	0.893 (inactive)	0.358 (inactive)	0.918 (inactive)	1.84	-0.603 (inactive)	-0.388	1.63	1.1	-0.11
C=CCN(Cc1ccccc1)C(=O)C(c1cccs1)N(CCOCCO)C(=O)/C=C\C(=O)O (stereo not given)	0.713	-1.43	-0.203	-0.873	-1.04	-0.353	-0.421	0.919 (inactive)	-1.59	-0.341	-0.785	-2.16 (inactive)	0.0374 (inactive)	-1.01 (inactive)	1.2	2.25 (inactive)	-0.0555	-2.41	-1.7	-0.329
CCN(CC)c1ccc(N2CC=CC34O[C@@H]5/C=C\CCC(C)OC(=O)C5[C@H]3C(=O)N(C(CO)C(C)C)[C@@H]4C2=O)cc1 (stereo not given in full)	0.165	-0.892	-0.0316	-0.551	-0.455	0.12	1.49	0.225 (inactive)	-0.344	1.01	0.746	-1.28 (inactive)	-0.892 (inactive)	-0.924 (inactive)	3.28	0.41 (inactive)	-0.17	-0.995	-0.0778	-0.13
C=CCNC(=O)[C@@H]1[C@H]2C(=O)O[C@H](c3ccccc3)[C@H](c3ccccc3)N2[C@H](c2ccc(OCCO)cc2)[C@@]12C(=O)Nc1ccc(C#Cc3ccc(OC)cc3)cc12	-0.175	1.14	0.0969	0.73	1.41	1.24	1.18	0.994 (inactive)	0.4	0.283	1.55	2.34 (inactive)	0.961 (inactive)	4.49 (inactive)	2.48	0.838 (inactive)	0.182	1.22	1.08	0.116
COC(=O)[C@@]1(Cc2ccc(OC)cc2)[C@H]2c3cc(C(=O)N4CCCC4)n(Cc4ccccc4)c3C[C@H]2CN1C(=O)c1ccccc1	2.67	0.0681	0.788	0.784	1.61	1.98	1.36	0.42 (inactive)	2.34	0.671	0.678	-0.183 (inactive)	0.657 (inactive)	1.12 (inactive)	3.37	-0.801 (inactive)	1.62	-0.242	1.05	1.25
